Experimental data published in PubChem BioAssay (NCATS).
Results filed as inconclusive are left out. Active and inactive are the calls of the source. Calls come from the whole dose curve; as a rule, active = well fitted cell-killing curve with a large enough effect; inconclusive = small, poorly fitted or top-dose-only effect, or effect the other way; inactive = no such curve, though single readings can be large or run the other way.
Potency is the fitted concentration of half-maximal effect.

Assay: Quantitative High-Throughput drug screen in 47 multiple myeloma cell lines against the NCATS MIPE library collection: INA6_PLB cell viability assay (AID 1918965; note: nearly all actives have a fitted effect of over 55% in size)
Details: INA6 myeloma viability, CellTiter-Glo ATP luminescence, 48 h; series mostly up to 45.8 µM
Method in brief: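 Myeloma cells (500 per well) were exposed to MIPE 4.0 compounds by pin transfer and incubated 48 hours at 37C, 5% CO2. Viability was read as ATP by CellTiter-Glo luminescence, normalised to DMSO (100%) and media-only (0%) wells.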
In the case of `CN[C@H]1CCc2cc(OC)c(OC)c(OC)c2-c2ccc(OC)c(=O)cc21`, the Potency was 0.001 µM (active). In the case of `c1ccc2c(CCNc3ccc(Nc4ccncc4)cc3)c[nH]c2c1`, the Potency was 23.5 µM (active). For `N#Cc1c(O)c2c(-c3ccc(-c4ccccc4O)cc3)csc2[nH]c1=O`, the Potency was “inactive”. For `Cn1cc(-c2ccncc2)c(-c2ccc(OCc3ccc4ccccc4n3)cc2)n1`, the Potency was 3.32 µM (active). For `Nc1ccc(S(=O)(=O)Nc2ncccn2)cc1`, the Potency was “inactive”. With `CN(C)CC(C)(C)CNc1nn2c(-c3ccccc3)nnc2cc1C1CCC1` the Potency was 2.96 µM (active). With `CN(C1CCc2c(c3ccccc3n2CC(=O)O)C1)S(=O)(=O)c1ccc(F)cc1` (stereo not given) the Potency was “inactive”. In the case of `C1Cc2[nH]nc(-c3nn[nH]n3)c2C1`, the Potency was “inactive”. For `CC(C)c1cc(-c2n[nH]c(=O)n2-c2ccc3c(ccn3C)c2)c(O)cc1O`, the Potency was 0.0264 µM (active). For `CCC(=C(c1ccccc1)c1ccc(OCCN(C)C)cc1)c1ccccc1`, the Potency was 16.6 µM (active). In the case of `Cc1ccc(S(=O)(=O)Nc2cc(Cl)ccc2C(=O)Nc2nc(-c3ccccc3)cs2)cc1`, the Potency was 8.33 µM (active). With `CC(C)(C)c1cc(NC(=O)Nc2ccc(-c3cn4c(n3)sc3cc(OCCN5CCOCC5)ccc34)cc2)no1` the Potency was 3.32 µM (active). For `O=C1CCC[C@@H]2[C@H]3CCC[N+]4([O-])CCC[C@@H](CN12)[C@@H]34` (stereo not given in full), the Potency was “inactive”. With `Cc1c(NC(=O)OC[C@@H]2COCCN2)cn2ncnc(Nc3ccc4c(cnn4Cc4cccc(F)c4)c3)c12` the Potency was 3.32 µM (active). With `CCCCCN(CCC12CC3CC(CC(C3)C1)C2)C(=O)NCCCc1ccncc1` the Potency was 16.6 µM (active). In the case of `Cc1ccc2nc(NC(=O)CSc3nc4c(c(=O)n3-c3ccccc3)SCC4)sc2c1`, the Potency was 8.33 µM (active). For `Cc1cc(N2CCOCC2)cc2[nH]c(-c3c(NC[C@@H](O)c4cccc(Cl)c4)cc[nH]c3=O)nc12`, the Potency was 0.296 µM (active). In the case of `O=C(O)Cn1nnc(-c2cc(N3CCC(Oc4cc(F)ccc4Br)CC3)no2)n1`, the Potency was “inactive”. For `O=C(O)c1ccc2cc(-c3ccc(O)c(C45CC6CC(CC(C6)C4)C5)c3)ccc2c1`, the Potency was 0.264 µM (active). In the case of `CCOC(=O)C1=C(C)NC2=C(C(=O)CC(C)(C)C2)C1c1ccc(-c2ccccc2)cc1` (stereo not given), the Potency was 26.4 µM (active).

Assay: Quantitative High-Throughput drug screen in 47 multiple myeloma cell lines against the NCATS MIPE library collection: JJN3_DSMZ cell viability assay (AID 1918966; note: nearly all actives have a fitted effect of over 50% in size)
Details: JJN3 myeloma cells viability, CellTiter-Glo ATP, 48 h; series mostly up to 45.8 µM
Method in brief: (§1)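 Myeloma cell lines, 500 cells per well, exposed to MIPE 4.0 library compounds for 48 h at 37C, 5% CO2. Viability from ATP by CellTiter-Glo luminescence; normalised to DMSO (100%) and media-only (0%) wells.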
For `Cn1cc(-c2ccncc2)c(-c2ccc(OCc3ccc4ccccc4n3)cc2)n1`, the Potency was 3.72 µM (active). In the case of `Nc1nc(-c2nn(Cc3ccccc3F)c3ncccc23)nc(N)c1N1CCOCC1`, the Potency was “inactive”. For `O=C(O)CO.[NH2-].[NH2-].[Pt+2]`, the Potency was “inactive”. In the case of `CC(C)c1cc(-c2n[nH]c(=O)n2-c2ccc3c(ccn3C)c2)c(O)cc1O`, the Potency was 0.0418 µM (active). In the case of `Cc1cc(N2CCOCC2)cc2[nH]c(-c3c(NC[C@@H](O)c4cccc(Cl)c4)cc[nH]c3=O)nc12`, the Potency was 1.48 µM (active). In the case of `CCOC(=O)C1=C(C)NC2=C(C(=O)CC(C)(C)C2)C1c1ccc(-c2ccccc2)cc1` (stereo not given), the Potency was 18.7 µM (active).

Assay: Quantitative High-Throughput drug screen in 47 multiple myeloma cell lines against the NCATS MIPE library collection: H1112_PLB cell viability assay (AID 1918967; note: nearly all actives have a fitted effect of over 30% in size)
Details: H1112 myeloma cells viability, ATP luminescence, 48 h; series mostly up to 45.8 µM
Method in brief: as §1
With `CCC1=C[C@@H]2CN(C1)Cc1c([nH]c3ccccc13)[C@@](C(=O)OC)(c1cc3c(cc1OC)N(C)[C@@H]1[C@@](O)(C(=O)OC)[C@H](OC(C)=O)[C@]4(CC)C=CCN5CC[C@]31[C@@H]54)C2` the Potency was 0.148 µM (active). For `c1ccc2c(CCNc3ccc(Nc4ccncc4)cc3)c[nH]c2c1`, the Potency was 18.7 µM (active). In the case of `CC(C)(O)CCc1ccc(OCc2cc(-c3cccc(OC(F)F)c3)c3ncccc3c2)cc1`, the Potency was 20.9 µM (active). For `N#Cc1c(O)c2c(-c3ccc(-c4ccccc4O)cc3)csc2[nH]c1=O`, the Potency was “inactive”. With `O=C(c1cncc(Br)c1)N1CCC(N2CCCC2)CC1` the Potency was “inactive”. For `Nc1nc(-c2nn(Cc3ccccc3F)c3ncccc23)nc(N)c1N1CCOCC1`, the Potency was “inactive”. For `CN(C1CCc2c(c3ccccc3n2CC(=O)O)C1)S(=O)(=O)c1ccc(F)cc1` (stereo not given), the Potency was “inactive”. With `O=C(O)CO.[NH2-].[NH2-].[Pt+2]` the Potency was “inactive”. For `C1Cc2[nH]nc(-c3nn[nH]n3)c2C1`, the Potency was “inactive”. For `COc1ccc(-n2nc(C(N)=O)c3c2C(=O)N(c2ccc(N4CCCCC4=O)cc2)CC3)cc1`, the Potency was “inactive”. For `COc1c(N2C[C@@H]3CCCN[C@H]3C2)c(F)cc2c(=O)c(C(=O)O)cn(C3CC3)c12`, the Potency was “inactive”. In the case of `CS(=O)(=O)c1ccc(-c2cnc(N)c(C(=O)Nc3ccccc3)n2)cc1`, the Potency was 4.18 µM (active). In the case of `C=C1C(=CC=C2CCCC3(C)[C@@H]([C@H](C)C=CC=CC(O)(CC)CC)CC[C@@H]23)C[C@@H](O)C[C@@H]1O` (stereo not given in full), the Potency was 23.5 µM (active). With `COc1ccc2c(OCc3nnc4ccc(-c5ccccc5)nn34)ccnc2c1` the Potency was “inactive”. In the case of `CCCCCN(CCC12CC3CC(CC(C3)C1)C2)C(=O)NCCCc1ccncc1`, the Potency was 18.7 µM (active). For `Cc1ccc2nc(NC(=O)CSc3nc4c(c(=O)n3-c3ccccc3)SCC4)sc2c1`, the Potency was 11.8 µM (active). For `Cc1cc(N2CCOCC2)cc2[nH]c(-c3c(NC[C@@H](O)c4cccc(Cl)c4)cc[nH]c3=O)nc12`, the Potency was 0.166 µM (active). With `O=C(O)Cn1nnc(-c2cc(N3CCC(Oc4cc(F)ccc4Br)CC3)no2)n1` the Potency was “inactive”. In the case of `O=C(O)c1ccc2cc(-c3ccc(O)c(C45CC6CC(CC(C6)C4)C5)c3)ccc2c1`, the Potency was 0.418 µM (active).
